# Experimental data taken from article PMC7862700, “An all-to-all approach to the identification of sequence-specific readers for epigenetic DNA modifications on cytosine”.
# Target: T1, SPDEF (Homo sapiens, UniProt O95238 1-335)
# T1 sequence: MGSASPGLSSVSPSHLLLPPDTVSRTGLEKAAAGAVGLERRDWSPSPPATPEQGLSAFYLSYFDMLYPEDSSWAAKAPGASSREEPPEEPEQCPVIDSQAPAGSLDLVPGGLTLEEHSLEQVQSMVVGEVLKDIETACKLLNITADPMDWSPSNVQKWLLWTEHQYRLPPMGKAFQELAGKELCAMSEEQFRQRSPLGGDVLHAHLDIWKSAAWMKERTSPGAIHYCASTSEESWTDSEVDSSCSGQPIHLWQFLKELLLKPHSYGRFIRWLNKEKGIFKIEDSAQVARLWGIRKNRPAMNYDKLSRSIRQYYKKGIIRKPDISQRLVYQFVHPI
# Assay: DAPPL (digital affinity profiling via proximity ligation, sequencing); 10 mM Tris-HCl pH 7.5, 50 mM NaCl, 1 mM DTT, 4% glycerol, room temperature, 30 min; GST-TFs on glutathione beads, 16-mer random dsDNA library, 0.1% formaldehyde crosslink after washing; high values mean tight binding
# Conditions: protein: recombinant; tags: N-terminal GST; dsDNA, one strand shown
# How it was run: (§1)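 Yeast served to express human transcription factors as GST fusions, which were then captured on glutathione beads and labelled with DNA barcodes. Pooled with a tag-only sample, they were incubated with 200 nmole of a 16-mer random double-stranded DNA library for 30 min at room temperature in Tris/NaCl/DTT/glycerol buffer, washed, crosslinked with 0.1% formaldehyde, ligated by proximity, amplified by PCR and sequenced. Dividing each hexamer's read frequency for a factor by its frequency for the tag-only sample gives the binding signal.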
row,Sequence,binding signal
1,AGTATT,"1.05 fold enrichment (6-mer frequency, TF over GST control)"
2,GCTCTC,"1.12 fold enrichment (6-mer frequency, TF over GST control)"
3,AAAAAT,"1.21 fold enrichment (6-mer frequency, TF over GST control)"
4,TCGACC,"1.37 fold enrichment (6-mer frequency, TF over GST control)"
5,ACAGCT,"1.02 fold enrichment (6-mer frequency, TF over GST control)"
6,TGATGG,"1.09 fold enrichment (6-mer frequency, TF over GST control)"
7,TGATGC,"1.45 fold enrichment (6-mer frequency, TF over GST control)"
8,CCTATA,"1.45 fold enrichment (6-mer frequency, TF over GST control)"
9,TAAGTT,"1.42 fold enrichment (6-mer frequency, TF over GST control)"
10,TTACGG,"1.32 fold enrichment (6-mer frequency, TF over GST control)"
11,TTGATA,"1.13 fold enrichment (6-mer frequency, TF over GST control)"
12,GCTTTC,"1.18 fold enrichment (6-mer frequency, TF over GST control)"
13,AATGTT,"1.44 fold enrichment (6-mer frequency, TF over GST control)"
14,TAATTT,"1.32 fold enrichment (6-mer frequency, TF over GST control)"
15,CCTTGA,"1.33 fold enrichment (6-mer frequency, TF over GST control)"
16,GTTCTT,"1.06 fold enrichment (6-mer frequency, TF over GST control)"
17,CCGAAT,"1.17 fold enrichment (6-mer frequency, TF over GST control)"
18,CCATAA,"1.12 fold enrichment (6-mer frequency, TF over GST control)"
19,CTCTCA,"1.32 fold enrichment (6-mer frequency, TF over GST control)"
20,AAATAA,"1.25 fold enrichment (6-mer frequency, TF over GST control)"

row,Sequence,binding signal
1,ACTCTG,"1.16 fold enrichment (6-mer frequency, TF over GST control)"
2,TCTCGT,"1.15 fold enrichment (6-mer frequency, TF over GST control)"
3,TTAACT,"1.18 fold enrichment (6-mer frequency, TF over GST control)"
4,ATGAAA,"1.06 fold enrichment (6-mer frequency, TF over GST control)"
5,GCGATG,"1.29 fold enrichment (6-mer frequency, TF over GST control)"
6,ACTAAC,"1.2 fold enrichment (6-mer frequency, TF over GST control)"
7,ATCTCT,"1.18 fold enrichment (6-mer frequency, TF over GST control)"
8,ACTAGC,"1.15 fold enrichment (6-mer frequency, TF over GST control)"
9,TATTCA,"1.28 fold enrichment (6-mer frequency, TF over GST control)"
10,TTTTAT,"1.22 fold enrichment (6-mer frequency, TF over GST control)"
11,GTTATT,"1.04 fold enrichment (6-mer frequency, TF over GST control)"
12,TTCTAC,"1.5 fold enrichment (6-mer frequency, TF over GST control)"
13,GCTTCT,"1.34 fold enrichment (6-mer frequency, TF over GST control)"
14,AGTGCT,"1.33 fold enrichment (6-mer frequency, TF over GST control)"
15,ATCGAT,"1.09 fold enrichment (6-mer frequency, TF over GST control)"
16,TCTCAG,"1.33 fold enrichment (6-mer frequency, TF over GST control)"
17,CTTCTG,"1.26 fold enrichment (6-mer frequency, TF over GST control)"
18,GCTCTA,"1.15 fold enrichment (6-mer frequency, TF over GST control)"
19,ACTTTA,"1.08 fold enrichment (6-mer frequency, TF over GST control)"

# Target: T2, ETV7 (Homo sapiens, UniProt Q9Y603 1-341)
# T2 sequence: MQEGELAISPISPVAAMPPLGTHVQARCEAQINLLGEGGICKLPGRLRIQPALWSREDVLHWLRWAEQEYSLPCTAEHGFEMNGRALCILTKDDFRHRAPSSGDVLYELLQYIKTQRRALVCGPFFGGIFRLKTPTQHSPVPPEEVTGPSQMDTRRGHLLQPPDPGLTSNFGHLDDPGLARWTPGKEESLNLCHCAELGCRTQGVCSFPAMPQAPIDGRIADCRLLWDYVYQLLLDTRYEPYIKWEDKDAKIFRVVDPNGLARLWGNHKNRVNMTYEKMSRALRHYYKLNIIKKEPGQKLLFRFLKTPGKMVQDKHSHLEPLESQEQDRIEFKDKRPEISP
# Assay: as above
# Conditions: protein: recombinant; tags: N-terminal GST; dsDNA, one strand shown
# How it was run: as §1
row,Sequence,binding signal
1,AGTATT,"1.3 fold enrichment (6-mer frequency, TF over GST control)"
2,GCTCTC,"1.25 fold enrichment (6-mer frequency, TF over GST control)"
3,AAAAAT,"1.34 fold enrichment (6-mer frequency, TF over GST control)"
4,TCGACC,"1.21 fold enrichment (6-mer frequency, TF over GST control)"
5,ACAGCT,"1.21 fold enrichment (6-mer frequency, TF over GST control)"
6,TGATGG,"1.24 fold enrichment (6-mer frequency, TF over GST control)"
7,TGATGC,"1.54 fold enrichment (6-mer frequency, TF over GST control)"
8,CCTATA,"1.31 fold enrichment (6-mer frequency, TF over GST control)"
9,TAAGTT,"1.36 fold enrichment (6-mer frequency, TF over GST control)"
10,TTACGG,"1.16 fold enrichment (6-mer frequency, TF over GST control)"
11,TTGATA,"1.23 fold enrichment (6-mer frequency, TF over GST control)"
12,GCTTTC,"1.31 fold enrichment (6-mer frequency, TF over GST control)"
13,AATGTT,"1.68 fold enrichment (6-mer frequency, TF over GST control)"
14,TAATTT,"1.37 fold enrichment (6-mer frequency, TF over GST control)"
15,CCTTGA,"1.14 fold enrichment (6-mer frequency, TF over GST control)"
16,GTTCTT,"1.18 fold enrichment (6-mer frequency, TF over GST control)"
17,CCGAAT,"1.12 fold enrichment (6-mer frequency, TF over GST control)"
18,CCATAA,"1.15 fold enrichment (6-mer frequency, TF over GST control)"
19,CTCTCA,"1.11 fold enrichment (6-mer frequency, TF over GST control)"
